Experimental data from PubChem BioAssay AID1159580 (chemical genetic matrix, 2015).
Screen size: about 5,500 compounds; about 2,000 (36%) were called active. Another 18% or so got no clear call; they are omitted. No stated cut-off is given here; in the data, active means normalized growth mostly below about 0.91 (no sharp cut-off); inconclusive means no clear call, values can overlap the other calls; inactive means mostly above about 0.92. The list shows a part of the results.

Assay: chemical genetic growth profiling, strain panel (AID 1159580);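 further: tested at 20 µM; growth read once vehicle control cultures reached saturation at 30 °C; 1 = growth at the plate median or of vehicle wells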
Conditions: S. cerevisiae deletion strains, growth OD
[1] = locus YAL040C, strain CLN3, stronger effect = lower value
[2] = locus YCL061C, strain MRC1 (second series), stronger effect = lower value
[3] = locus YDR363W, strain ESC2, stronger effect = lower value
[4] = locus YER002W, strain NOP16, stronger effect = lower value
[5] = locus YGR078C, strain PAC10, stronger effect = lower value
[6] = locus YJR075W, strain HOC1, stronger effect = lower value
[7] = locus YMR307W, strain GAS1, stronger effect = lower value
[8] = locus YNL175C, strain NOP13, stronger effect = lower value
[9] = locus YNL197C, strain WHI3, stronger effect = lower value
[10] = locus YNL224C, strain SQS1, stronger effect = lower value
[11] = locus YOR083W, strain WHI5 (second series), stronger effect = lower value
[12] = locus YPL055C, strain LGE1, stronger effect = lower value
[13] = locus YPL241C, strain CIN2, stronger effect = lower value
[14] = locus YAL013W, strain DEP1, stronger effect = lower value

Measured: normalized growth

CC(C)(C)c1onc(OCP(=O)(O)O)c1CC(N)C(=O)O (stereo not drawn)
inactive: [1] 1 | [2] 0.997 | [3] 1.02 | [4] 0.996 | [5] 1.01 | [6] 1 | [7] 1.03 | locus YNL128W, strain TEP1, stronger effect = lower value 1.03 | [8] 0.999 | [9] 1.01 | [10] 1.01 | [11] 1.06 | [12] 1 | [13] 0.999

O=C(O)C1=CCCN(CCON=C(c2ccccc2)c2ccccc2)C1
inactive: [14] 1 | [1] 1.04 | [2] 1 | locus YDR150W, strain NUM1, stronger effect = lower value 1 | [3] 0.976 | [4] 0.97 | [5] 0.993 | [6] 1 | locus YMR263W, strain SAP30, stronger effect = lower value 1 | [8] 0.987 | [9] 0.981 | [10] 0.993 | [11] 0.987 | [12] 1 | [13] 1

CNCC(O)c1cccc(O)c1 (stereo not drawn)
inactive: [14] 0.992 | [1] 0.974 | [2] 0.988 | [3] 0.99 | [4] 1.01 | locus YGR229C, strain SMI1, stronger effect = lower value 1.01 | [7] 0.968 | [8] 1.01 | [9] 0.998 | [10] 1 | locus YNL322C, strain KRE1, stronger effect = lower value 0.976 | [11] 1.02 | [12] 0.984

COc1ccc(CCNC[C@@H](O)c2ccc(O)cc2)cc1OC
inactive: [14] 1.01 | [1] 0.995 | [2] 0.993 | [3] 1.02 | [4] 1.01 | [7] 0.944 | locus YNL153C, strain GIM3, stronger effect = lower value 0.999 | [8] 0.992 | [9] 0.981 | [10] 0.989 | [11] 0.986
